According to PubChem BioAssay:
Values without a mark were called inactive. This is one part of the list. Active and inactive are the calls of the source.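 How the source made its calls, unless noted: active means mean inhibition over 43.08%, the solvent-only control mean plus 3 SD; inactive means the rest.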

Experiments:
[1] = molecular target: Nuclear receptor coactivator 3 (Homo sapiens) (UniProt Q9Y6Q9); test: SRC3 coactivator transcriptional activity inhibitors, confirmation, cell-based, luminescence, quadruplicate (AID 588792); settings: HEK293 GAL4-SRC3 luciferase reporter, at 3.6 µM, stronger effect = higher value;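 further: 0% = DMSO treated cells and 100% = gossypol at 36 µM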
Nuclear receptor coactivator 3 (Homo sapiens), sequence (Q9Y6Q9 whole entry, looked up, the tested form may be a part): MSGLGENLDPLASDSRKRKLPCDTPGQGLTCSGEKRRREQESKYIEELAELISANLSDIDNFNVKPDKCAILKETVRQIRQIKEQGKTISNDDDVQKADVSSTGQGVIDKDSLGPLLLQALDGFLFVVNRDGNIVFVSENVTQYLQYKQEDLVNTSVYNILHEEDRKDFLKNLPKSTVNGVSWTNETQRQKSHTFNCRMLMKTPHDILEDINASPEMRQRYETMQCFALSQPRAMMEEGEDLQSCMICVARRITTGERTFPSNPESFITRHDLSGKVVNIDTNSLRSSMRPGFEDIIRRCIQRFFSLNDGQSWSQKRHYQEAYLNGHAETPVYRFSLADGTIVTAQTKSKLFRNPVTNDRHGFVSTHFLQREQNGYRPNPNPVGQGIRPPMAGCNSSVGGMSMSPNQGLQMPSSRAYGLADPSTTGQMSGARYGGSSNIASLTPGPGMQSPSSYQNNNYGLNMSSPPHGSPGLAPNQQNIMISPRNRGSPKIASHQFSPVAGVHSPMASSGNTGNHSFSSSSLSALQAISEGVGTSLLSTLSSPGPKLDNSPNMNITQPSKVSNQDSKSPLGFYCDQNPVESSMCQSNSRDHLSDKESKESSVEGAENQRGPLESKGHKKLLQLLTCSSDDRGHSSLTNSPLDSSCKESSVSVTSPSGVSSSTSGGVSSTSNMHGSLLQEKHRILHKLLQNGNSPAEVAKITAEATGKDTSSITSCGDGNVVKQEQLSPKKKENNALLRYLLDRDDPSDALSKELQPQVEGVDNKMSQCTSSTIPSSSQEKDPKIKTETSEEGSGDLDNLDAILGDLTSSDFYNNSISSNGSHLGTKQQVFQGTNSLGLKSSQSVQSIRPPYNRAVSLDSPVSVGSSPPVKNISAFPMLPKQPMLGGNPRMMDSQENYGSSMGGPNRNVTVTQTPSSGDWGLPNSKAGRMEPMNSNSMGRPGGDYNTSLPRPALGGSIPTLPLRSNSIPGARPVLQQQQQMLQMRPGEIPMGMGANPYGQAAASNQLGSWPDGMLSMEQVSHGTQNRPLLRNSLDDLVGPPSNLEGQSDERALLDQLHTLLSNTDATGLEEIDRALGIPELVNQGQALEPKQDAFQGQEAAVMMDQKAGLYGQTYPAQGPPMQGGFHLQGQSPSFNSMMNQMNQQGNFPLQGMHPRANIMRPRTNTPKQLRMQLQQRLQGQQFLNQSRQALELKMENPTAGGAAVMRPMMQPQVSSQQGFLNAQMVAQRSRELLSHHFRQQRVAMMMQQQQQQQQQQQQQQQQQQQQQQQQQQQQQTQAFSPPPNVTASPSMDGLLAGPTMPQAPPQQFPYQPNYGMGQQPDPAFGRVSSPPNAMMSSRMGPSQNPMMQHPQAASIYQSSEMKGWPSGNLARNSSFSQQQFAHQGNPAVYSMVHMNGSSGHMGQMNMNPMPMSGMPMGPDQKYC

[2] = test system: transactivating tegument protein VP16 (Human herpesvirus 1), Gal4-VP16 luciferase reporter; test: VP16 transactivation inhibitors, counter-screen for SRC3 inhibitor project, cell-based, luminescence, high throughput (AID 588794; in the data active means inhibition above about 30%); settings: mammalian cells, VP16-driven luciferase reporter luminescence; at 3.6 µM; stronger effect = higher value
[3] = molecular target: Nuclear receptor coactivator 1 (Homo sapiens) (UniProt Q15788); test: SRC1 coactivator transcriptional activity inhibitors, confirmation, cell-based, luminescence, quadruplicate (AID 588820;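 active means mean inhibition above 46.68%, the untreated control wells mean plus 3 SD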;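 further: 0% = DMSO wells and 100% = gossypol 36 µM treated wells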); settings: HEK293 GAL4-SRC1 luciferase reporter, at 3.6 µM, stronger effect = higher value
Nuclear receptor coactivator 1 (Homo sapiens), sequence (Q15788 whole entry, looked up, the tested form may be a part): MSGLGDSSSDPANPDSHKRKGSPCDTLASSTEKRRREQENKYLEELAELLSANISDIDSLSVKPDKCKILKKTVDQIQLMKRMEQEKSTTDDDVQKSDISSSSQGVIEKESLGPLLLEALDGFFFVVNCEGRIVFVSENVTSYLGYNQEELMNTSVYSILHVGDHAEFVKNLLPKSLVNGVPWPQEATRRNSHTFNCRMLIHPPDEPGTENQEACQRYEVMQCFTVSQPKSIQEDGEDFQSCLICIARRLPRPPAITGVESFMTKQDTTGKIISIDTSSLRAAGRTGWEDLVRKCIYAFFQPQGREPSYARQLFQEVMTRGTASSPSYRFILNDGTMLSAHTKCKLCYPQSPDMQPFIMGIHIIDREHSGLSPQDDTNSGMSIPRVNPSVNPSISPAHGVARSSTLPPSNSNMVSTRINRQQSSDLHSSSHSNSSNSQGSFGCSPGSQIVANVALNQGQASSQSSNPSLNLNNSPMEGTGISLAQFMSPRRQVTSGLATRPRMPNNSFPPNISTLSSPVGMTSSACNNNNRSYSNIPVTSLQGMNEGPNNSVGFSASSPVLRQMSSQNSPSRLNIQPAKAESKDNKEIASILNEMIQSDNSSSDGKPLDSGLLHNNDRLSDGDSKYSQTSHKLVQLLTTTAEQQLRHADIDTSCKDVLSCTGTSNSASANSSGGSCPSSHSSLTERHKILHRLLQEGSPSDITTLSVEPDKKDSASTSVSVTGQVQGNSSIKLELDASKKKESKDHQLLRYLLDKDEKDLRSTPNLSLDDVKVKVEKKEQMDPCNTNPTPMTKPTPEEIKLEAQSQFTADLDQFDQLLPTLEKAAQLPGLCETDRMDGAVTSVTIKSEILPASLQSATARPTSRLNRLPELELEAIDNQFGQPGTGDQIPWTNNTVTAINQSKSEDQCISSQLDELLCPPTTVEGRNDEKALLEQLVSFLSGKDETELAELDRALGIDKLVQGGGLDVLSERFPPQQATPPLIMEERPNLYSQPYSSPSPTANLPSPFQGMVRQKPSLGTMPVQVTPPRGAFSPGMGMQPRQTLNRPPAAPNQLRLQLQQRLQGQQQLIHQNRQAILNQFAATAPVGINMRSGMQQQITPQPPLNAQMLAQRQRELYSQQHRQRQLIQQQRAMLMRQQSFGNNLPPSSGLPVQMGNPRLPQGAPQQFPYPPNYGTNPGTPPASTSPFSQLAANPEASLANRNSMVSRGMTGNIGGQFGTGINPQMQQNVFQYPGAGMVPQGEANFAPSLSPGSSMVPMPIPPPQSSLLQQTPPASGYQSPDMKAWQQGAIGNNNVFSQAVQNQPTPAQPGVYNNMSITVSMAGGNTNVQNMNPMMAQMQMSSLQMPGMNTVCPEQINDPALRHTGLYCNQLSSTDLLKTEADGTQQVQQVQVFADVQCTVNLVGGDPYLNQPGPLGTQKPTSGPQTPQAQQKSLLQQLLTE

[4] = VP16 transactivation inhibitors, counter-screen for SRC1 inhibitor project, cell-based, luminescence, high throughput (AID 588824; in the data active means inhibition above about 25%); settings: cell-based VP16 transactivation luciferase luminescence; at 3.6 µM; stronger effect = higher value
[5] = molecular target: Photoreceptor-specific nuclear receptor (Homo sapiens) (UniProt Q9Y5X4); test: NR2E3 agonist confirmation in cells, cell-based, luminescence, CHO-S two-hybrid (AID 624378;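 active means average inhibition above a cutoff equal to the mean inhibition of all tested compounds plus one SD, cut at about 70% in these data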;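 further: 0% = DMSO in NR2E3 cells and 100% = DMSO in cells lacking NR2E3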); settings: CHO-S mammalian two-hybrid NR2E3-NCOR, luciferase luminescence; at 3.98 µM; stronger effect = higher value
Photoreceptor-specific nuclear receptor (Homo sapiens), sequence (Q9Y5X4 whole entry, looked up, the tested form may be a part): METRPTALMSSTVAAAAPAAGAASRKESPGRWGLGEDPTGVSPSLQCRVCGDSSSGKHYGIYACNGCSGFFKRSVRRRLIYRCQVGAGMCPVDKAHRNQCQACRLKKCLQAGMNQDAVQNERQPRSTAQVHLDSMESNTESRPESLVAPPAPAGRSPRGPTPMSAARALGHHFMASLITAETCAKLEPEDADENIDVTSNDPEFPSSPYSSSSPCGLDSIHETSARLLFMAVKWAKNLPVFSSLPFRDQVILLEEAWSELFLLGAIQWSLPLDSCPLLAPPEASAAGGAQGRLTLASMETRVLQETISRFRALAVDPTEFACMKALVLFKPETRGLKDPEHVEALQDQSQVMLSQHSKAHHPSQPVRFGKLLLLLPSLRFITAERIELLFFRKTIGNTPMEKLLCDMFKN

[6] = GAL4-VP16 reporter modulators, confirmation, counter-screen for NR2E3 agonist project, cell-based, luminescence, CHO-S, high throughput (AID 624379;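 active means mean inhibition above a cutoff equal to the average over all tested compounds plus one standard deviation, cut at about 70% in these data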;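 further: 0% = DMSO with VP16-transfected cells and 100% = DMSO with cells lacking VP16; higher means less reporter light so more repression of VP16 activity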); settings: CHO-S GAL4-VP16 luciferase reporter, at 3.98 µM, stronger effect = higher value
[7] = StAR promoter reporter inhibitors, counter-screen for LRH-1 inverse agonist project, cell-based, luminescence, high throughput (AID 651611; in the data active means inhibition above about 28%); settings: StAR promoter luciferase reporter counterscreen, at 3.6 µM, stronger effect = higher value
[8] = molecular target: Nuclear receptor subfamily 5 group A member 2 (Homo sapiens) (UniProt O00482); test: LRH-1 (NR5A2) inverse agonists, retest, confirmation, cell-based, luminescence (AID 651613; in the data active means inhibition above about 42%;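 further: HEK293T cells co-transfected with LRH-1 and StAR promoter luciferase reporter; 0% = vehicle wells and 100% = parental cells lacking receptor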); settings: cell-based LRH-1 luciferase reporter, inverse agonism; at 3.6 µM; stronger effect = higher value
Nuclear receptor subfamily 5 group A member 2 (Homo sapiens), sequence (O00482 whole entry, looked up): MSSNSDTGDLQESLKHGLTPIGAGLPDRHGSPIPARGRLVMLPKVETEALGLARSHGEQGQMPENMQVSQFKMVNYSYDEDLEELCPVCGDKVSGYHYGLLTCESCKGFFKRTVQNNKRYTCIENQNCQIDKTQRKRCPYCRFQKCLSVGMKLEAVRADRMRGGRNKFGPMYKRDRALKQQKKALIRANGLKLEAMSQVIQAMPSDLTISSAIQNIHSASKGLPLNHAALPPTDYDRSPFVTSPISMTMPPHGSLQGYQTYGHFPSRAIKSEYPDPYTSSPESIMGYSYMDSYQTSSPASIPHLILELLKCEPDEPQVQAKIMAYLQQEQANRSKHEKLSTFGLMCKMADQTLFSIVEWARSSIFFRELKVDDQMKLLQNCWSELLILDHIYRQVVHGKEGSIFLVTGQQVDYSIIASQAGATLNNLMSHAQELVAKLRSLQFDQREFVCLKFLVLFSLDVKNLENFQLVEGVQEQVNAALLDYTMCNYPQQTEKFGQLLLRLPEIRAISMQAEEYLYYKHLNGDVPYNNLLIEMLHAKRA

[9] = molecular target: Steroidogenic factor 1 (Homo sapiens) (UniProt Q13285); test: SF1 (NR5A1) inverse agonists, counter-screen for LRH-1 inverse agonist project, cell-based, luminescence, high throughput (AID 651614; in the data active means inhibition above about 44%;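 further: cells cotransfected with StAR promoter reporter and SF1 expression vector; 0% = vehicle on cells with receptor and 100% = vehicle on cells lacking receptor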); settings: cell-based SF1 luciferase reporter, at 3.6 µM, stronger effect = higher value
Steroidogenic factor 1 (Homo sapiens), sequence (Q13285 whole entry, looked up, the tested form may be a part): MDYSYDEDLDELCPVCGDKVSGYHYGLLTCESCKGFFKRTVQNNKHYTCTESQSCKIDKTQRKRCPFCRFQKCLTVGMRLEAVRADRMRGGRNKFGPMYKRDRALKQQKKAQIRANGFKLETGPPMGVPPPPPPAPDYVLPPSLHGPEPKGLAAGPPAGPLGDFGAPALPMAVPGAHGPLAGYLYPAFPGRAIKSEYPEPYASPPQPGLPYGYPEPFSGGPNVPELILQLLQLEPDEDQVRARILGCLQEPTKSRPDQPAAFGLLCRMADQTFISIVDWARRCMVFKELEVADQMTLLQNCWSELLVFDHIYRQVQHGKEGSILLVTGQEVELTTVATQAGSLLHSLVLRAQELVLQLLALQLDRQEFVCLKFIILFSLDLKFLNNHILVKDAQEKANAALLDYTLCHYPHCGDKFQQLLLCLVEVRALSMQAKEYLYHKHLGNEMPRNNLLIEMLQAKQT

[10] = VP16 transactivation reporter inhibitors, counter-screen for LRH-1 inverse agonist project, cell-based, luminescence, high throughput (AID 651615; in the data active means inhibition above about 33%); settings: Gal4-VP16 luciferase reporter cells, at 3.6 µM, stronger effect = higher value
[11] = test system: transactivating tegument protein VP16 (Human herpesvirus 1); test: VP16 transactivation reporter inhibitors, counter-screen for SRC2 inhibitor project, cell-based, luminescence, single concentration (AID 652007; in the data active means inhibition above about 36%); settings: cell-based VP16 transactivation luciferase reporter, at 8.9 µM, stronger effect = higher value
[12] = molecular target: Nuclear receptor coactivator 2 (Homo sapiens) (UniProt Q15596); test: SRC2 coactivator transcriptional activity inhibitors, confirmation, cell-based, luminescence, HEK293, triplicate (AID 652008;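 active means mean inhibition above 46.5%, the solvent-only control mean plus 3 SD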;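 further: 0% = DMSO-treated cells and 100% = Gossypol at 36 µM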); settings: HEK293 GAL4-SRC2 luciferase reporter, at 8.9 µM, stronger effect = higher value
[13] = Gal4-VP16 luciferase reporter inhibitors, counter-screen for COUP-TFII antagonist project, cell-based, luminescence, HEK293 (AID 687007; in the data active means inhibition above about 13%); settings: at 8.5 µM, stronger effect = higher value
[14] = molecular target: COUP transcription factor 2 (Homo sapiens) (UniProt P24468); test: NR2F2 transcriptional activity inhibitors, confirmation, cell-based, luciferase reporter, HEK293, triplicate (AID 687008;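 active means mean inhibition over three repeats above a set limit taken from the earlier primary screen, cut at about 38% in these data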;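 further: 100% = cells given the luciferase reporter alone without the COUP-TF2 vector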); settings: HEK293 NGFI-A luciferase reporter, luminescence; at 8.5 µM; stronger effect = higher value
COUP transcription factor 2 (Homo sapiens), sequence (P24468 whole entry, looked up): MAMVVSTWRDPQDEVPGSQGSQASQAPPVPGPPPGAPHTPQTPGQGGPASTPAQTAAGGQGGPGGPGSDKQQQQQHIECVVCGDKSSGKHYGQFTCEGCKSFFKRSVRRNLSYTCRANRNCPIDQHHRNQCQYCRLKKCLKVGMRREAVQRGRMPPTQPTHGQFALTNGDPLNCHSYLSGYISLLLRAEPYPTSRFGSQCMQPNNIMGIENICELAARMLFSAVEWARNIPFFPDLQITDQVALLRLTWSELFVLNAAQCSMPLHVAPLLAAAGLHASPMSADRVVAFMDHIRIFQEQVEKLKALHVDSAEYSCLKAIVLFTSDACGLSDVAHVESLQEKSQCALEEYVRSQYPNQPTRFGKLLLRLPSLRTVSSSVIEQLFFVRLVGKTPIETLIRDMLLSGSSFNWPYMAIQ

Structure (SMILES) | inhibition [1] | inhibition [2] | inhibition [3] | inhibition [4] | inhibition [5] | inhibition [6] | inhibition [7] | inhibition [8] | inhibition [9] | inhibition [10] | inhibition [11] | inhibition [12] | inhibition [13] | inhibition [14]
CCN(CC)CCNc1ccc(C)c2sc3ccc(O)cc3c(=O)c12 | 41.5% | 34.1% (active) | 50% (active) | 31.8% (active) |  |  |  |  |  |  |  |  |  | 
COc1cc(OC)c2nc(C)c3c(c2c1)N(c1ccc(O)cc1)CC3 | 5.19% | 37.7% (active) | 12.8% | 30.1% (active) |  |  |  |  |  |  |  |  |  | 
O=C(CCl)N1N=C(c2cccs2)CC1c1ccco1 (configuration not stated) | 27.7% | 6.29% | 18.4% | 17.4% |  |  |  |  |  |  |  |  |  | 
Cc1oc2c(F)c(F)c(F)c(F)c2c1S(=O)(=O)Nc1cccc(C(F)(F)F)c1 | -6.6% | 11.6% | 12.8% | 4.85% | 100% (active) | 93.3% (active) |  |  |  |  |  |  |  | 
CN(C)CC1CCC/C(=C\c2ccc(OC(=O)c3ccc(Cl)cc3)cc2)C1=O (configuration not stated) | 50.4% (active) | 60.2% (active) | 29.9% | 58.1% (active) |  |  | 70.8% (active) | 89.9% (active) | 76.4% (active) | 69.3% (active) |  |  |  | 
COc1ccc(C)cc1NC(=O)c1nnn(Cc2cccc(C(F)(F)F)c2)c1N | 10.7% | 41.8% (active) | 27.5% | 53.3% (active) |  |  | 39.6% (active) | 56.2% (active) | 57.3% (active) | 60.3% (active) |  |  |  | 
N#Cc1cc2c(nc1SCC(=O)N1CCOCC1)CCCCC2 | 21.1% | 21.5% | -34.5% | -17.9% |  |  | -55% | -116% | -87.7% | -62.9% |  |  |  | 
CCC(C)n1ncn(-c2ccc(N3CCN(c4ccc(O)cc4)CC3)cc2)c1=O (configuration not stated) | 32.4% | 51.9% (active) | 20.6% | 54.8% (active) |  |  | 63.1% (active) | 76.7% (active) | 70.8% (active) | 73.1% (active) |  |  |  | 
CN(C)c1ccc(/C=C/c2ccc3ccccc3[n+]2C)cc1 | 62.3% (active) | 74.5% (active) | 32.4% | 74.3% (active) |  |  | 58.5% (active) | 76.8% (active) | 76.6% (active) | 70.9% (active) |  |  |  | 
O=C(Nc1ccc2c(c1)OCCO2)C1CCCC1 | 15.8% | -21.9% | -2.87% | -33.3% | 53.2% | 13.8% |  |  |  |  | -46% | 51.9% (active) |  | 
Cc1[nH]c(=O)c(C(=O)/C=C/c2ccccc2)c2c1CCCC2 | 66.8% (active) | 56.1% (active) | 70.5% (active) | 57.9% (active) | 24.6% | 48% | 54.4% (active) | 71.7% (active) | 68.2% (active) | 74.8% (active) | 50.1% (active) | 63.9% (active) |  | 
COc1ccc(CCNC(=O)c2nnn(-c3ccc4c(c3)OCCO4)c2N)cc1OC | 31.7% | 2.53% | 13.1% | -6.95% |  |  | 44.7% (active) | -26.3% | 29% | -16.9% |  |  |  | 
Cc1ccsc1C(=O)OCC(=O)c1cc(C)n(CC2CCCO2)c1C (configuration not stated) | 73.4% (active) | 65.6% (active) | 49.5% (active) | 44.4% (active) | 70.8% (active) | 50.3% | 66.9% (active) | 15.3% | 61.6% (active) | 39.8% (active) | 59.5% (active) | 85% (active) | 78.4% (active) | 97.7% (active)
COc1ccc(-c2c[n+]3c(n2-c2ccc(C)cc2)CCCCC3)cc1 | 36.5% | 60.1% (active) | 32.6% | 60.2% (active) |  |  | 53% (active) | 105% (active) | 82% (active) | 73.7% (active) |  |  |  | 
COc1ccc(Nc2ncnc3ccc(Br)cc23)c(OC)c1 | 67.1% (active) | 9.75% | 68.4% (active) | 8.18% | 85.3% (active) | 75.5% (active) | 86% (active) | 47.3% (active) | 79.2% (active) | 30.8% (active) | 32.4% | 93.8% (active) | 7.13% | 11.9%
CCN1/C(=C/c2ccc3ccccc3[n+]2CC)C=Cc2ccccc21 | 74% (active) | 86.2% (active) | 55.5% (active) | 84.7% (active) |  |  | 78.7% (active) | 110% (active) | 93% (active) | 89.3% (active) |  |  |  | 
NC(=O)c1sc2nc3c(c(-c4ccco4)c2c1N)CCC3 | 53.9% (active) | 8.75% | 52.9% (active) | 33.1% (active) |  |  |  |  |  |  |  |  |  | 
CCc1ccc(-n2cc(-c3ccc(F)cc3)[n+]3c2SCCC3)cc1 | 17.1% | 32.1% (active) | 19.1% | 35.4% (active) |  |  | 18.4% | 67.7% (active) | 60.9% (active) | 48.4% (active) |  |  |  | 
